SNCA expr inhib – Primary qHTS assay for inhibitors of alpha-synuclein gene (SNCA) expression | 140,000 tested, 0.17% active | HEK-293 SNCA-luciferase knock-in, luminescence, 24 h | AID 1671194, 2021 | Potency, µM (highest dose often 57.2 µM), actives largely listed as inhibitors; also: nearly all actives have a fitted effect of over 45% in size
KDM5B inh – Primary screen for KDM5B Histone Demethylases FDH-coupled qHTS. Lysine-specific demethylase 5B (Homo sapiens), Q9UGL1. KDM5B demethylase, FDH-coupled NADH fluorescence (FDH is formaldehyde dehydrogenase). Potency, µM (series often up to 57.7 µM), hits mostly inhibitors. 220,000 tested, 2.6% active. AID 1347165, 2019; also: nearly all actives have a fitted effect of over 70% in size
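Here, H3K4me3 peptide (12.5 µM in substrate mix) is demethylated by KDM5BΔAP, 200 nM final, after 10 min compound exposure. Formaldehyde product is coupled through FDH (0.25 U/mL in mix) to NADH fluorescence; 30-min ΔRFU feeds dose-response curves.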
IP6K1 inhibitor – Primary qHTS assay for small molecule inhibitors of Inositol hexaphosphate kinase 1 (IP6K1); activity change, % (series mostly up to about 58 µM); AID 1645851, 2021; 140,000 tested, 0.81% active; IP6K1 kinase, ADP-Glo luminescence, 2 h; active compounds read low; Inositol hexakisphosphate kinase 1 (Homo sapiens), Q92551; in the data active = activity change below about -25%
Target sequence (Q92551 whole entry, looked up): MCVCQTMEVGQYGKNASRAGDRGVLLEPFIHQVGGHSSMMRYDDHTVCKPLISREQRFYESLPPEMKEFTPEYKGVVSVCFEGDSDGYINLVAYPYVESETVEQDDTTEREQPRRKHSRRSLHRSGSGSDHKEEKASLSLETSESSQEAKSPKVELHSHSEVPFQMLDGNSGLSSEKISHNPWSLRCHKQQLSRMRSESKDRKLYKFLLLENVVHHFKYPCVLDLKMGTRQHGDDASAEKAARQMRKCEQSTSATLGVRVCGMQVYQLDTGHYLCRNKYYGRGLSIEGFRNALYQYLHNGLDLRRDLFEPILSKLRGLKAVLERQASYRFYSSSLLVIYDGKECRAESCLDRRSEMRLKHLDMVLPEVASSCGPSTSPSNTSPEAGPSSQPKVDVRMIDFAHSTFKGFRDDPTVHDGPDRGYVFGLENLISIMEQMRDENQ
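ADP-Glo luminescence measures ADP made by human IP6K1 during a 2 h RT reaction with ATP/IP6 (mix at 1.3 mM/130 uM); top library doses 57.5 and 19.1 uM final.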
HEK293 viab – GF-AFC viability counterscreen for inhibitors of alpha-synuclein gene (SNCA) expression; HEK-293-SNCA-luc viability, GF-AFC fluorescence, 24 h; Potency, µM (series often up to 57.1 µM), most hits filed as cytotoxic; 150,000 tested, 0.12% active; also: nearly all actives have a fitted effect of over 30% in size
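Cytotoxicity counterscreen: after 24 h compound treatment of genome-edited SNCA-luciferase HEK-293 cells, live-cell protease substrate GF-AFC read by fluorescence after 30 min; activity scaled between DMSO (0%) and medium-only (-100%), curves Hill-fitted.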
Large screens that a line does not name were inactive. The list is not random: actives were taken first. Their share in the collection is about 2.9%. Unless noted, calls follow the shape of the dose curve; as a rule, active = well fitted curve in the direction sought with a large enough effect; inconclusive = small, poorly fitted or top-dose-only effect, or another doubt; inactive = no such curve, though single readings can be large; an effect the other way counts as inactive or inconclusive.

Cc1nn2c(c1-c1ccccc1Oc1ccccc1)N(CC1CC1)CCC2	SNCA expr inhib inconclusive, KDM5B inh 31.6µM, HEK293 viab inconclusive
O=c1c2c(n(Cc3ccccc3)n1-c1ccccc1)CN(Cc1cccnc1)CC2	KDM5B inh 32µM
O=C(NC[C@H]1Cn2c(-c3ccc4c(c3)OCCO4)cnc2CO1)Nc1ccccc1	none
N#Cc1ccc(C(=O)N2CCC3(CC2)CN(c2ncccn2)CC3CO)cc1 (stereo not drawn)	KDM5B inh 22µM
CC(=O)Nc1ccc(C(=O)NC2CCN(c3cc(-c4cccs4)[nH]n3)C2)cc1 (stereo not drawn)	SNCA expr inhib inconclusive, KDM5B inh 18µM
CC(C)(C)NC(=O)c1cc(-c2ccc(Cl)cc2)nc2ccccc12	none (no result: SNCA expr inhib, IP6K1 inhibitor, HEK293 viab)
COc1ccc(-c2nc3cc(C)ccn3c2NC(=O)c2ccc(C)c(C)c2)cc1	KDM5B inh inconclusive, HEK293 viab inconclusive
COc1ccc(-c2ccc3c(c2)C(=O)N2CC[C@H](NC(=O)NC(C)C)[C@H]2C(=O)N3)c(OC)c1	KDM5B inh inconclusive
CC(=O)c1c(C)nn(CCC(=O)N[C@@H]2CCNC[C@H]2O)c1C	none
Cc1ccc(C)c(C(=O)NCc2nnc3cc(-c4nc(C)no4)ccn23)c1	KDM5B inh 25µM
CC(=O)Nc1cccc(NC(=O)CSCc2nc3ccccc3c(=O)[nH]2)c1	none (no result: SNCA expr inhib, IP6K1 inhibitor, HEK293 viab)
CC(C)Cc1nc2nccc(-c3ccccc3)n2n1	KDM5B inh 28µM
COCCn1ccc2c(C3=CCOCC3)nc(-c3cccc4[nH]ccc34)cc21	KDM5B inh 35µM, HEK293 viab inconclusive
Nc1ccc2ncnc(N3CCCCC3)c2c1	SNCA expr inhib inconclusive, KDM5B inh 28µM
COc1ccc(CN(C)CC(O)COc2ccccc2C)c(OC)c1OC (stereo not drawn)	none (no result: SNCA expr inhib, IP6K1 inhibitor, HEK293 viab)
O=C(c1cc(F)cc(Cl)c1)N1CCc2nc(-c3cccc(F)c3)[nH]c2C1	HEK293 viab inconclusive
CN(C)C[C@@H]1CN(c2ncccn2)C[C@H]1NC(=O)c1cccc(F)c1	KDM5B inh 20µM, HEK293 viab inconclusive
Cc1ccc(CNC(=O)CCc2c[nH]c3ccccc23)s1	none (no result: SNCA expr inhib, IP6K1 inhibitor, HEK293 viab)
COc1cccc(NC(=O)Cn2c(N3CCc4ccccc4C3)nc(C)cc2=O)c1	SNCA expr inhib inconclusive, KDM5B inh 11µM, HEK293 viab inconclusive
CN(C)C/C=C/C(=O)Nc1cccc(C(=O)Nc2cccc(Nc3ncc(Cl)c(-c4c[nH]c5ccccc45)n3)c2)c1	HEK293 viab inconclusive (no result: SNCA expr inhib, KDM5B inh)
CO[C@H]1C=CC=C(C)C(=O)NC2=CC(=O)C(NCCN(C)C)=C(C[C@@H](C)C[C@H](OC)[C@@H](O)[C@@H](C)C=C(C)[C@@H]1OC(N)=O)C2=O	SNCA expr inhib 0.054µM, HEK293 viab inconclusive (no result: KDM5B inh, IP6K1 inhibitor)
CCN1CCN(c2ccc(NC(=O)c3cccc(NC(=O)c4cccs4)c3)cc2)CC1	none (no result: SNCA expr inhib, IP6K1 inhibitor, HEK293 viab)
CCOC(=O)CCCOc1cccn2c(=O)c(-c3cc(C)n(-c4cccc(C)c4)n3)c(C)nc12	KDM5B inh 28µM
CN1CCCN(C(=O)CCC[C@@H]2[C@H]3CCCN4CCC[C@@H](CN2Cc2ccccc2)[C@@H]34)CC1	HEK293 viab inconclusive
O=C(Nc1ccc(Cl)nc1)c1ccn2nccc2c1	KDM5B inh inconclusive
CC(=O)NC1(C)CCN(Cc2ccc(-c3ccc(N4CCOCC4)cc3)cc2)C1 (stereo not drawn)	KDM5B inh 28µM
CN(C)C[C@@H]1CN(c2ncccn2)C[C@H]1NC(=O)NCc1ccco1	KDM5B inh inconclusive
COc1cccc(Nc2ncc(-c3ccccc3)c3c2OCC3)c1	KDM5B inh 20µM
Cc1cccc(-c2cccc(CCOc3cnc4c(ccn4CC(=O)O)c3)c2)c1	KDM5B inh 32µM
CC(C)c1noc(-c2cccn3c(CNC(=O)Cc4ccccc4Cl)nnc23)n1	KDM5B inh 25.1µM
CCOC(=O)C1=CN(Cc2ccc(F)cc2)C=C(C(=O)OCC)C1c1cccc(O)c1	none (no result: SNCA expr inhib, IP6K1 inhibitor, HEK293 viab)
COc1ccc(C(=O)N2CCCC(C(=O)N3CCC(N4CCCC4=O)CC3)C2)cc1 (stereo not drawn)	none (no result: KDM5B inh)
CCOc1cc(=O)n2c(c1C(=O)Nc1cccc(Cl)c1)CCCC2	none
CC(C)Cc1nc2nccc(-c3ccncc3)n2n1	KDM5B inh 28µM
COc1ccc(CNc2oc(COc3cccc(Cl)c3)nc2C#N)cc1	none (no result: SNCA expr inhib, IP6K1 inhibitor, HEK293 viab)
